Experiment [1] concerns the target Glucocorticoid receptor (Homo sapiens) (UniProt P04150). Put plainly: GR-GFP Redistribution (AID 450;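 active = compounds whose dose series gives a full or clear partial fitted curve of increased nuclear translocation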; also: potency is read from the fitted curve at half-maximal effect). As to conditions: U2OS GR-GFP nuclear translocation, laser cytometry, 2 h.
Experiment [2] has the same target. Put plainly: GR-EFC Redistribution (AID 451; calls by dose curve; also: potency is read from the fitted curve at half-maximal effect). As to conditions: CHO-K1 GR-EFC translocation, beta-gal luminescence, 2 h. Put shortly: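 CHO-K1 cells stably expressing nuclear-localized β-gal enzyme acceptor and GR fused C-terminally to the enzyme donor fragment; ligand-driven nuclear translocation restores β-gal by complementation. Compounds titrated up to 46 uM final, 2 h at 37 °C; luminescence read.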

In experiment [3] the target is Ubiquitin carboxyl-terminal hydrolase 1 (Homo sapiens) (UniProt O94782). Nature of the experiment: Inhibitors of USP1/UAF1: Pilot qHTS (AID 504865).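 Also: rhodamine fluorescence freed from ubiquitin-rhodamine substrate followed over time; top concentration of the series differs between compounds; nearly all actives have a fitted effect of over 35% in size.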 Put shortly:
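Kinetic fluorescence assay: 1nM USP1/UAF1, 15 min compound preincubation, then 150nM Ub-Rho; 480/540 nm.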

Experiment [4] deals with DNA dC->dU-editing enzyme APOBEC-3G (Homo sapiens) (UniProt Q9HC16). Nature of the experiment: qHTS for inhibitors of Vif-A3G interactions: Validation (AID 588379). Put shortly: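 HeLa cells stably expressing Vif and A3G-eYFP, 700 cells/well, incubated overnight at 37 deg C, then exposed to compound overnight at 37 deg C. Inhibition of Vif-mediated degradation read as increased yellow fluorescence (Ex 488/Em 500-530) by laser-scanning cytometry.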
On the technique in general: qHTS replaces the single test concentration by a dilution series.

Experiment [5] relates to Zika virus NS2B-NS3 protease. Nature of the experiment: Primary screen GU AMC qHTS for Zika virus inhibitors (AID 1347154). Also: nearly all actives have a fitted effect of over 70% in size. Also: potency is read from the fitted curve at half-maximal effect. Put shortly:
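Unlinked Zika NS2B hydrophilic domain/NS3 protease domain noncovalent complex (25 nM final) in 10 mM Tris-HCl pH 8.0, 0.01% Tween 20, with AMC peptide substrate. Fluorescence (ex 340, em 450 nm) change over 15 min, room temperature; percent inhibition fitted to 4-parameter Hill equation.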

Experiment [6] concerns the target Mitogen-activated protein kinase 10 (Mus musculus) (UniProt Q61831). Nature of the experiment: JNK3 AlphaScreen Assay (AID 530; active = well fitted curve in either direction with a large enough effect, not every such curve was filed as active;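 also: kinase came from lysate of stimulated human HepG2 cells; signal reports phosphorylation of biotinylated GST-cJun 1-79 at Ser73 with 10 µM ATP; series mostly up to about 57 µM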). Put shortly:
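JNK3 came from HepG2 lysates pre-activated with IL-1beta and TNF-alpha and phosphorylated biotinylated GST-cJun (1-79) at 10 uM ATP, pH 7.6, room temperature. Compounds were titrated. AlphaScreen signal used anti-phospho-cJun (Ser73) antibody.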
Background: In Alpha technology, singlet oxygen from a donor bead excites a nearby acceptor bead.

Experiment [7] concerns the target 3',5'-cyclic-AMP phosphodiesterase 4B (Homo sapiens) (UniProt Q07343). Nature of the experiment: qHTS Assay for Inhibitors of PDE-IV (AID 607; active = well fitted activation curve with a large enough effect in the main read-out, with a control signal flat, not every such curve was filed as active). Put shortly: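 HEK293 ACTOne cells with CNG channel (1000/well), endogenous PDE4; membrane potential dye, compounds up to 22.9 uM final. Fluorescence Ex 535/Em 590; RO 20-1724 (100 uM final) as reference.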
The target in experiment [8] is Cytochrome P450 1A2 (Homo sapiens) (UniProt P05177). Put plainly: p450-cyp1a2 (AID 410; calls by dose curve; also: potency is read from the fitted curve at half-maximal effect). Put shortly:
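Inhibition was calculated relative to 57 uM furafylline (full inhibition). The reaction used human CYP1A2 at 20nM with Luciferin-ME at its Km, 100uM, driven by an NADPH-regenerating system for 60 min at room temperature.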

Experiment [9] concerns the target Cytochrome P450 2C9 (Homo sapiens) (UniProt P11712). Nature of the experiment: qHTS Assay for Inhibitors and Substrates of Cytochrome P450 2C9 (AID 883). Also: nearly all actives have a fitted effect of over 60% in size. Also: potency is read from the fitted curve at half-maximal effect. Put shortly:
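A luminogenic readout tracked human CYP2C9 (10nM) converting deoxyluciferin (100uM, at KM) in 25mM KPO4 during 60 min at 37C with regenerated NADPH. Values normalized to 57uM sulphaphenazole as complete inhibition.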

The target of experiment [10] is Cytochrome P450 3A4 (Homo sapiens) (UniProt P08684). Nature of the experiment: qHTS Assay for Activators of Cytochrome P450 3A4 (AID 885). Also: nearly all actives have a fitted effect of over 65% in size. Put shortly: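 Human CYP3A4 (20 nM) with Luciferin-PPXE at 25 uM (its KM) in 200 mM KPO4; 10 min compound preincubation, then NADPH regeneration and 60 min reaction at RT. Luciferin read by luminescence; normalized to 57 uM ketoconazole full inhibition.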

The target in experiment [11] is Cytochrome P450 2C19 (Homo sapiens) (UniProt P33261). Put plainly: qHTS Assay for Inhibitors and Substrates of Cytochrome P450 2C19 (AID 899). Also: nearly all actives have a fitted effect of over 60% in size. Also: potency is read from the fitted curve at half-maximal effect. Put shortly: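 NADPH-dependent conversion of Luciferin-H EGE (10uM, at KM) by 5nM enzyme in 50mM KPO4, 60 min at 37C following 10 min compound preincubation. Stopped with luciferin detection buffer; luminescence read after 20 min.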

Experiment [12] has as its target Cytochrome P450 2D6 (Homo sapiens) (UniProt P10635). Nature of the experiment: qHTS Assay for Inhibitors and Substrates of Cytochrome P450 2D6 (AID 891). Also: nearly all actives have a fitted effect of over 60% in size. Also: potency is read from the fitted curve at half-maximal effect. Put shortly: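 Human CYP2D6 (5 nM) with 30 uM Luciferin-ME EGE (at Km) in 100 mM KPO4, compound preincubated 10 min, then NADPH regeneration system for 60 min at room temperature. Luciferin read by luminescence; normalized to 1.43 uM quinidine.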

Experiment [13] deals with Cytochrome P450 3A4 (Homo sapiens) (UniProt P08684). Put plainly: qHTS Assay for Inhibitors and Substrates of Cytochrome P450 3A4 (AID 884). Also: nearly all actives have a fitted effect of over 50% in size. Put shortly:
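20 nM human CYP3A4 with 25 uM Luciferin-PPXE (at KM) in 200 mM KPO4, preincubated 10 min with compound; NADPH regeneration started a 60 min RT reaction. Luciferin detected by luminescence, normalized to 57 uM ketoconazole as full inhibition.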

Structures are written as SMILES. A number with no mark means an inactive call. Inconclusive results are not listed. The source made the active and inactive calls. Unless noted, calls follow the shape of the dose curve; as a rule, active = well fitted curve in the direction sought with a large enough effect; inconclusive = small, poorly fitted or top-dose-only effect, or another doubt; inactive = no such curve, though single readings can be large; an effect the other way counts as inactive or inconclusive. Bounds are passed on as bounds.

DNA dC->dU-editing enzyme APOBEC-3G (Homo sapiens), sequence (Q9HC16 whole entry, looked up): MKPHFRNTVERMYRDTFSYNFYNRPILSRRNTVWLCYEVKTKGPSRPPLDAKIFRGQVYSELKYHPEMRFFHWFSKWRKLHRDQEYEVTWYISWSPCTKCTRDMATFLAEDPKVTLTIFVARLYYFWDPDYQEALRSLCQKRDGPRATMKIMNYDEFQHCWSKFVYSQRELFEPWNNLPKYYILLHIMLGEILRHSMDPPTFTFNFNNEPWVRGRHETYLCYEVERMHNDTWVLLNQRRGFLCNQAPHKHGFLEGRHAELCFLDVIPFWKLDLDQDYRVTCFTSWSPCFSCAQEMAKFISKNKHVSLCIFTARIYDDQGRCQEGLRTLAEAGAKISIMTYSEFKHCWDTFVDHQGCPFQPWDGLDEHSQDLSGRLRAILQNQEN
Glucocorticoid receptor (Homo sapiens), sequence (P04150 whole entry, looked up, the tested form may be a part): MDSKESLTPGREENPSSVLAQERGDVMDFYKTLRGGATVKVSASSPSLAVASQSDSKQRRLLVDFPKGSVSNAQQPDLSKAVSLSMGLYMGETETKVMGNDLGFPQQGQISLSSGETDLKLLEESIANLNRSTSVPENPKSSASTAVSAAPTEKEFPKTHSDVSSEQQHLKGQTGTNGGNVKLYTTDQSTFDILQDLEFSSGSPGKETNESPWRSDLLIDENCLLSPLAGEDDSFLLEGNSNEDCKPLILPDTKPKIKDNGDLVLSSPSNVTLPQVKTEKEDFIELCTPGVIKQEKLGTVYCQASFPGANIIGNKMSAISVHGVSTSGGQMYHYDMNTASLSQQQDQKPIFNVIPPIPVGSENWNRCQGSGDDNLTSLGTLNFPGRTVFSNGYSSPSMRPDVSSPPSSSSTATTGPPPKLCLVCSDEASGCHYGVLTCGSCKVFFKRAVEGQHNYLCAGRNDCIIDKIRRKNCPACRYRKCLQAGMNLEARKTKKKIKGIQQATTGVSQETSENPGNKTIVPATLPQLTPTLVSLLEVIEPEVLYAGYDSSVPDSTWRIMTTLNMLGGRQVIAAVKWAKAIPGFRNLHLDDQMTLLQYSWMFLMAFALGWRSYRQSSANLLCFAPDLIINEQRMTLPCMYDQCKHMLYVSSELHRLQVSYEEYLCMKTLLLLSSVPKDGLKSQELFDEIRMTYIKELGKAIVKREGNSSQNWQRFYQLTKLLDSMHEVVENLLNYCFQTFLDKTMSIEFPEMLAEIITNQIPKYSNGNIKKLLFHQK
Cytochrome P450 3A4 (Homo sapiens), sequence (P08684 whole entry, looked up): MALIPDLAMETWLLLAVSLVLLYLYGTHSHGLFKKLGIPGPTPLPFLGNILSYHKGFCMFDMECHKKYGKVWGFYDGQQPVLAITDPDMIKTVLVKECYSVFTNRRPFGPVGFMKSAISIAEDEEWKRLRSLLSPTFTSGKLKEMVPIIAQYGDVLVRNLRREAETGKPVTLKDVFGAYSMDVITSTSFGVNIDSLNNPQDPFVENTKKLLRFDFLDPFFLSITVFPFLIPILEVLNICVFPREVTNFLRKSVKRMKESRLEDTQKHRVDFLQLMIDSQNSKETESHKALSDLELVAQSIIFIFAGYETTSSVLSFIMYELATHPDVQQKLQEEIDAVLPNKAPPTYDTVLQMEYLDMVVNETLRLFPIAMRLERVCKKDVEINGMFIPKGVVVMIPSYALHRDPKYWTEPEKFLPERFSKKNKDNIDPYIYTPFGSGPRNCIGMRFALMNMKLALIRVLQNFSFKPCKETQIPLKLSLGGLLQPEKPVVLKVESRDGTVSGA
Cytochrome P450 1A2 (Homo sapiens), sequence (P05177 whole entry, looked up): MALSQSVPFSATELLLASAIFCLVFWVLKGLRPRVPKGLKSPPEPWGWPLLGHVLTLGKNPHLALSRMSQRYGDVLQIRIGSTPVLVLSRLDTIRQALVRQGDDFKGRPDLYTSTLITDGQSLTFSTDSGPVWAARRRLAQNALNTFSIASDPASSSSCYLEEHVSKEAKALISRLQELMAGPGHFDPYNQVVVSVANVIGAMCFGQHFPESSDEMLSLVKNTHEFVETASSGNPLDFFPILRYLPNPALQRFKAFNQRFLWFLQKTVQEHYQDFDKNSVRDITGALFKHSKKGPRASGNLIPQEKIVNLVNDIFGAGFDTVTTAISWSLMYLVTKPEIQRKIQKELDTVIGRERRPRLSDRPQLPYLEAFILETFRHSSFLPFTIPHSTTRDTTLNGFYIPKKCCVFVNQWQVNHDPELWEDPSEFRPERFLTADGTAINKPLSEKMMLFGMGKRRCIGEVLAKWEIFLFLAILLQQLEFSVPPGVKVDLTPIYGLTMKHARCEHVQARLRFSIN
Ubiquitin carboxyl-terminal hydrolase 1 (Homo sapiens), sequence (O94782 whole entry, looked up): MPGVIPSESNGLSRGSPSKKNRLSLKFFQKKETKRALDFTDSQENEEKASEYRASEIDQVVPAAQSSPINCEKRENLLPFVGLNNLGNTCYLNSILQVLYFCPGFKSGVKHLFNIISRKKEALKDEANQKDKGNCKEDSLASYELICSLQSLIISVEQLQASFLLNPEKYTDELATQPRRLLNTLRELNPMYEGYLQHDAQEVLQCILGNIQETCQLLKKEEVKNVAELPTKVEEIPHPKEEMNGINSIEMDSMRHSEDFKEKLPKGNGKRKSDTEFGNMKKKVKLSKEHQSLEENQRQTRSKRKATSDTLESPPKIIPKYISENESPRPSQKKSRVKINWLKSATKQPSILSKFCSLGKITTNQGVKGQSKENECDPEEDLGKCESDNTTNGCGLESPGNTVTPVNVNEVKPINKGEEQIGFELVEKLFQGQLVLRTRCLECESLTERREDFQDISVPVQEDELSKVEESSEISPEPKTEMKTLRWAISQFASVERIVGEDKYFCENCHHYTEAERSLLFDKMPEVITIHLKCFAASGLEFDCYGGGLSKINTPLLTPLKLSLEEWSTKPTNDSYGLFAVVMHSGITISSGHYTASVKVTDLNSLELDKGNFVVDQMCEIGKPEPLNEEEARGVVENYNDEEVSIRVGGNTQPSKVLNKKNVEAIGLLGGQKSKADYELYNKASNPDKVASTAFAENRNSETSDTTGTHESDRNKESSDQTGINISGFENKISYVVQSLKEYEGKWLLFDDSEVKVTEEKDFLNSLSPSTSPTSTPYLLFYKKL
3',5'-cyclic-AMP phosphodiesterase 4B (Homo sapiens), sequence (Q07343 whole entry, looked up): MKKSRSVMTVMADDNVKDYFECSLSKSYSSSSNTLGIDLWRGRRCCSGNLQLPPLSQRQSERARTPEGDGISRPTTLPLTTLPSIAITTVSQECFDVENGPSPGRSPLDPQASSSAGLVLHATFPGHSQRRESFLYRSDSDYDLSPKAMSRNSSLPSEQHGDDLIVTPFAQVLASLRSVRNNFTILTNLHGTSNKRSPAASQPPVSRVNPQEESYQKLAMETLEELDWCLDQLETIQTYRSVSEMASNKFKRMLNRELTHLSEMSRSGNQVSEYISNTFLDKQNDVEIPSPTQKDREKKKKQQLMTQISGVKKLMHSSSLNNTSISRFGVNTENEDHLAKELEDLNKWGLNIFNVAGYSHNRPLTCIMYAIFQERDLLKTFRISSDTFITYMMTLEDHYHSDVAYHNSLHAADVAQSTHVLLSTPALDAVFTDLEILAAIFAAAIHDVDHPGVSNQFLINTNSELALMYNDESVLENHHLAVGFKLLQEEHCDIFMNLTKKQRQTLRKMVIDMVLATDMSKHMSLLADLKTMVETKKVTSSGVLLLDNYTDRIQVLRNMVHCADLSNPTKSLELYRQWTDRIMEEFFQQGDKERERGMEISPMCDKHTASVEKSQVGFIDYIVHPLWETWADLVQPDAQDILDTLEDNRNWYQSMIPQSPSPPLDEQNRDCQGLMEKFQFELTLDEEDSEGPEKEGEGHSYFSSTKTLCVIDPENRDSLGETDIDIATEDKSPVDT
Cytochrome P450 2C19 (Homo sapiens), sequence (P33261 whole entry, looked up): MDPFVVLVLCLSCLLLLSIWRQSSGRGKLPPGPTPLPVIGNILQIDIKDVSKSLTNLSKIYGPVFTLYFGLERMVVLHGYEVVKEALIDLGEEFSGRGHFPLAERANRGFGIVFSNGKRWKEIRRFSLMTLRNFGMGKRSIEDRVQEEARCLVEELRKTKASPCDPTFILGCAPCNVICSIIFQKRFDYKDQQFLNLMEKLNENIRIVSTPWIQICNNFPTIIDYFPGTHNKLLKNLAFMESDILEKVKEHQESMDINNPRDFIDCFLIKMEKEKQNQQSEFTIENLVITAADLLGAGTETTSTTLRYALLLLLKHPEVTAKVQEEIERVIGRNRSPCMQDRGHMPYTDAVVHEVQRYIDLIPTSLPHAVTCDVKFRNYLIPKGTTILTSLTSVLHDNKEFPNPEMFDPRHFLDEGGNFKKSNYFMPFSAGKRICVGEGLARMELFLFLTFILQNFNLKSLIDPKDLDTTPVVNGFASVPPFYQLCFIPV
Cytochrome P450 2D6 (Homo sapiens), sequence (P10635 whole entry, looked up): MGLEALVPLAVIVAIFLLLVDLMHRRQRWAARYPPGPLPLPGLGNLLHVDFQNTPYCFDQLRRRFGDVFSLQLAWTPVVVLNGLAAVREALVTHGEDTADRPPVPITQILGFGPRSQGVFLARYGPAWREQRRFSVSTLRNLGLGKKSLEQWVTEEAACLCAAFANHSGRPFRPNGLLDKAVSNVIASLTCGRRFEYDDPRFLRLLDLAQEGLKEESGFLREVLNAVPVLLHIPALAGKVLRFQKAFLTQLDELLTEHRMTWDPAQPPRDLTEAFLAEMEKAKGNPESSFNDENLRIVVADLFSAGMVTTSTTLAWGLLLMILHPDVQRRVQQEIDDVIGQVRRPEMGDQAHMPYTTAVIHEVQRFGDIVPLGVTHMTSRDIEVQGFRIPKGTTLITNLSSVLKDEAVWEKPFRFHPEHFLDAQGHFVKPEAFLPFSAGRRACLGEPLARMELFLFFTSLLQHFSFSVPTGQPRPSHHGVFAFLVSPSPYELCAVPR

In the case of `c1cc2c3c(c1)c1c(n3CCNC2)CCCC1`, the Potency in experiment [1] and in [2] was more than 46 µM in each case. Also, the Potency result in experiment [3], in [4] and in experiment [5] was “inactive” each time.

On to `CCCCN1CCC[C@@H]1CNC(=O)c1cc(C#N)c2ccccc2c1OC`, for which the Potency in [1] and in [2] was more than 46 µM throughout. The Potency entry in experiment [6], in experiment [7], in experiment [3], in [4] and in experiment [5] was “inactive” in each case.

As for `Cc1c[nH]c(=O)n(CCCN2CCN(c3ccccc3OCC(F)(F)F)CC2)c1=O`, the Potency in experiment [1] and in experiment [2] was more than 46 µM in each case. Moreover, the Potency entry in [6], in experiment [7], in [3], in experiment [4] and in experiment [5] was “inactive” each time.

On to `COc1ccc2cccc(N3CCN(CCNC(=O)c4ccc(F)cc4)CC3)c2c1`, for which the Potency in [1] and in experiment [2] was more than 46 µM each time. Further, the Potency entry in experiment [6], in experiment [4] and in [5] was “inactive” in each case.

Regarding `COc1ccc([N+](=O)[O-])c2c1CCN2C(=O)CC[C@H](N)C(=O)O`, the figures for the Potency in [1] and in [2] were 4.81 µM (active) and more than 46 µM, respectively. In addition, the Potency entry in [7], in [3], in [4] and in experiment [5] was “inactive” throughout.

Regarding `CCCCCN=c1ccn(Cc2ccccc2)c2ccccc12`, the Potency in [8] is 25.1 µM (active); in [1], more than 46 µM; in experiment [2], more than 46 µM; in experiment [9], 0.316 µM (active); in [11], 0.251 µM (active). Besides, the Potency entry in [10], in [4] and in experiment [5] was “inactive” throughout.

`O=C(c1ccc(F)cc1)C1CCN(CCCCc2ccccc2)CC1`: the Potency is more than 46 µM in [1], more than 46 µM in experiment [2] and 0.0126 µM (active) in experiment [12]. Further, the Potency entry in [6], in experiment [3], in [4] and in experiment [5] was “inactive” each time.

Turning to `C[N+](C)(C)CCCCCNCC12CC3CC(CC(C3)C1)C2`, the Potency entry in [8], in experiment [6], in experiment [7], in experiment [3], in [4] and in [5] was “inactive” throughout. Moreover, the Potency in [2] is more than 46 µM.

On to `CC(C)Oc1cccc(-n2c(CCc3c[nH]c4ccc(Br)cc34)nc3ccccc3c2=O)c1`, for which the Potency in experiment [1] and in experiment [2] was more than 46 µM each time. Also, the Potency result in experiment [4] and in experiment [5] was “inactive” in each case.

Turning to `COc1ccccc1CC(=N)N1C[C@@H]2C(=O)CCC(c3ccccc3)(c3ccccc3)[C@@H]2C1`, the Potency in [1] and in experiment [2] was more than 46 µM throughout. The Potency entry in [6], in [10], in experiment [4] and in experiment [5] was “inactive” throughout.

Consider `O=S(c1ccccc1)c1ccc2nnnn2n1` (centres undefined), for which the molecule was classed as active in experiment [8]. The Potency entry in [6], in experiment [4] and in [5] was “inactive” each time. The outcome in experiment [9], in experiment [13], in experiment [10], in experiment [12] and in experiment [11] was inactive.

In the case of `COc1cc(OC)c2cc(-c3ccncc3)cnc2c1`, the Potency in experiment [8] is 0.2 µM (active); in experiment [1], more than 46 µM; in [2] it was more than 46 µM; in experiment [5] it was 21.2 µM (active). The Potency entry in [6], in experiment [7], in experiment [10] and in experiment [4] was “inactive” throughout.

The values above are taken from PubChem BioAssay (NCATS).
